# The whole screen tested about 1,200 compounds, of which about 15 (1%) were called active. Not shown: some 7% with an inconclusive outcome. The call rests on the fitted dose curve; in most records, active means well fitted activation curve with a large enough effect; inconclusive means small, poorly fitted or top-dose-only effect; inactive means flat fitted curve, though single readings scatter. Shown is part of a subset that was picked to be rich in actives.
# Biological target: Beta-2 adrenergic receptor (Homo sapiens) (UniProt P07550)
# Sequence (P07550 whole entry, looked up): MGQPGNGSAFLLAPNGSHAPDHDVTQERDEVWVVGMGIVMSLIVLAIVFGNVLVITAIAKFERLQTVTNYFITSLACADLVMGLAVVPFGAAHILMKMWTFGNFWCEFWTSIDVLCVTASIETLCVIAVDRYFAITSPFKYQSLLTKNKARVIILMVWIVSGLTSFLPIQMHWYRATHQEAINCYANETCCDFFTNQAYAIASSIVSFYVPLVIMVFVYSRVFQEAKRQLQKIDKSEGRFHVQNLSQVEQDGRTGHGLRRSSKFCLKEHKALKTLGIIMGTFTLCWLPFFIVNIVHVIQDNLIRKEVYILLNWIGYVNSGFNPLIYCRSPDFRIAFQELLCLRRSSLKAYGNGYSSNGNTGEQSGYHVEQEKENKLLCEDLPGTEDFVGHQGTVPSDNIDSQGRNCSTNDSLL
# Assay: qHTS assay of beta-arrestin-biased ligands of beta2-adrenergic receptor: Hit Validation;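 on activation: plate controls were DMSO for no effect and maximal isoproterenol or metaproterenol response for full effect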
# Conditions: cell-based beta-arrestin recruitment to beta2AR; Potency: activation; series mostly up to 46.1 µM; activation: at the top concentration
# Excerpt: The concept of biased agonism is an emerging concept of molecular pharmacology which proposes that seven transmembrane receptors (7TMRs) or G protein-coupled receptors (GPCRs), exist in multiple signaling conformations and complexes and that ligands (either agonists or antagonists) can induce signaling biased responses for distinct signal transduction cascades.
# Furthermore, accumulating evidence over the last decade has drawn attention to a novel function of beta-arrestins as signal transducers that scaffold various signaling molecules upon activation of 7TMRs. […] This beta-arrestin-biased signaling presumably leads to distinct physiological outcomes from those by G protein activation.
# Additionally, the active receptor conformations which […] on this beta-arrestin signaling are likely different from those activating G protein signaling
# The goal of this screening project will be to discover and optimize novel beta-arrestin-biased ligands for beta2-AR signaling. A luminescent cell-based assay for beta2-AR-mediated agonism, known as the Tango assay, has been validated in which ligand binding of a recombinant beta2-AR and subsequent recruitment of a recombinant beta-arrestin lead to the release of the transcriptional activator tTA, which upregulates transcription of a tTA-responsive luciferase gene.
# NIH Molecular Libraries Probe Production Network [MLPCN]
# NIH Chemical Genomics Center [NCGC]
# PI: Bryan Roth (UNC) and Bob Lefkowitz (Duke)
# NCGC Assay Protocol Summary:
# Tango cells were dispensed into white, solid, tissue-culture-treated 1536-well plates at 1500 cells/well in DMEM, containing 1% fetal bovine serum (FBS). Then, 23 nL of compounds or DMSO were delivered to each well using a pin tool. Plates were incubated at 37 degrees C, 5% CO2 for 18 hr. Then 2.5 uL luminescent substrate mix (in-house prepared: 150 mM Tris-Cl, pH 7.6, 3 mM MgCl2, 1% Triton X-100, 5 mM DTT, 0.5 mM CoA, 0.15 mM ATP, 0.44 mM D-luciferin, final concentrations) was added to each well. Plates were then incubated for 15 minutes at room temperature, and subsequently measured on a ViewLux plate reader for luminescent signal using a clear filter with a 10 second exposure and 2x binning. The %Activity was determined from the corrected luminescence values.
# Concentration-response curves were fitted to the signals arising from the resulting luminescence. The concentration-effect curves were then classified based on curve quality (r2), response magnitude and degree of measured activity, and compounds were subsequently categorized based on their curve class.
# Keywords: biased agonism, beta2-AR, beta-arrestin, GPCR, 7TMR, Tango, luminescence, MLSMR, MLPCN, NIH Roadmap, qHTS, NCGC
# Potency means the concentration at half of the fitted maximal effect.
SMILES,activation,Potency
CC(C)c1nnc(NC(=O)c2cnccn2)s1,0.236% (inactive),
Cc1ccc2c(c1)C(=O)N1[C@H]3c4ccccc4OC[C@@H]3[C@H](c3ccccc3)[C@]1(C)C(=O)N2,1.92% (inactive),
Fc1ccccc1NC(=S)Nn1cnnc1,-2.95% (inactive),
O=C(NCCN1CCOCC1)c1ccccc1Cl,0.534% (inactive),
COc1ccc(NC(=S)Nc2ccccn2)c(OC)c1,-1.86% (inactive),
CC1S/C(=N/N=C2CCCCC2)NC1=O (stereo not drawn),-1.28% (inactive),
COc1ccc(OC)c(CNC(=O)CCCc2cn(C)c3ccccc23)c1,-4.25% (inactive),
COc1ccc(/C=N/OC/C(O)=C(\C#N)c2nc3ccccc3[nH]2)cc1OC,-2.21% (inactive),
CC1CCCN(C(=O)Cn2nnc(-c3ccc(F)cc3)n2)C1 (stereo not drawn),-0.544% (inactive),
CCN(CC)CCC(=O)N1c2ccccc2Sc2ccc(NC(=O)OC)cc21,-1.25% (inactive),
O=C(N/N=C/C(Br)=C/c1ccccc1)c1cnccn1,3.91% (inactive),
CC(=O)N(c1ccccc1)C(C)c1nc(C#N)c(C#N)nc1C (stereo not drawn),-1.35% (inactive),
O=C(NC(=S)N1CCCCCC1)c1ccccc1Cl,-2.85% (inactive),
C/C(CS(=O)(=O)c1ccc(Cl)c(Cl)c1)=N/NC(N)=S,-1.93% (inactive),
O=C(N/N=C/c1cccs1)c1cncc(Br)c1,-2.47% (inactive),
CC(C)C(=O)COc1c2occc2cc2ccc(=O)oc12,-4.07% (inactive),
CCC1(C)Cc2ccccc2C(=S)N1 (stereo not drawn),-3.36% (inactive),
COc1ccc(/C=C(\C#N)C(=O)OCC(=O)NCc2ccccc2)cc1,-4.17% (inactive),
CCOC(=O)N1CCN(Cc2c(F)cccc2F)CC1,-2.4% (inactive),
Cn1cccc1C(=O)NC(=O)CSc1cccc[n+]1[O-],-3.1% (inactive),
Cc1cccnc1NC(=S)Nc1ccc(Br)cc1Cl,-1.9% (inactive),
CN1CCN(C(c2cccnc2)c2ccc3cccnc3c2O)CC1 (stereo not drawn),-0.879% (inactive),
CCN1CCN(C(=S)NC(=O)c2cccc(Br)c2)CC1,-2.87% (inactive),

SMILES,activation,Potency
COC(=O)c1cc(Br)c(=O)n(CCc2ccc(O)cc2)c1,-1.68% (inactive),
Cc1ccc(/C=C/C(=O)c2ccccc(=O)c2O)c(C)c1,0.972% (inactive),
CCOC(=O)C1CCN(Cc2cnc(Oc3ccc(N)cc3)s2)CC1,-1.52% (inactive),
CCn1nnnc1SCC(=O)Nc1nc2ccc(OC)cc2s1,-0.634% (inactive),
CCOc1ccc(/C=N/NC(=S)NC2CC3CCC2C3)cc1 (stereo not drawn),-0.951% (inactive),
O=C(OCC1CC(c2ccccc2)=NO1)c1ccco1 (stereo not drawn),0.568% (inactive),
CC(=O)/C(=N\Nc1ccc(Cl)cc1Cl)Sc1cccc2cccnc12,-3.04% (inactive),
Clc1ccc(OCc2nc(-c3ccccn3)n[nH]2)cc1,-1.51% (inactive),
CS(=O)(=O)Nc1ccc(-c2cn3cccnc3n2)cc1,-3.46% (inactive),
CC(NC(=O)NNC(N)=S)(C(F)(F)F)C(F)(F)F,-2.46% (inactive),
Cc1ccc(C2(C)NC(=O)N(CC(=O)c3ccc4c(c3)OCCO4)C2=O)cc1 (stereo not drawn),4.6% (inactive),
Cc1noc(/C=C/c2ccco2)c1S(=O)(=O)N1CCC(C(=O)N2CCc3ccccc3C2)CC1,-3.07% (inactive),
O=c1[nH]c2c(cnn2-c2ccc(Cl)cc2)c(=O)n1-c1cccc(Cl)c1,-4.33% (inactive),
O=C(c1cccs1)N1N=C(c2ccccc2)CC1c1ccc(O)cc1 (stereo not drawn),6.49% (inactive),
O=C(CN1CCN(Cc2ccccc2)CC1)c1ccc(Br)cc1,-2.66% (inactive),
O=C(O)c1ccc(C2Nc3ccccc3C(=O)N2Cc2ccccc2)cc1 (stereo not drawn),-0.733% (inactive),
CCCCOc1ccc(C(O)(CCC)CCN2CCOCC2)cc1 (stereo not drawn),-1.83% (inactive),
CN(C)NC(=S)Nc1ccc(Cl)cc1,-4.31% (inactive),
CCOC(=O)c1cccc(NC(=O)c2cncc(Br)c2)c1,-2% (inactive),
O=C(CNCc1ccccc1Cl)Nc1ccc2c(c1)OCCO2,-0.278% (inactive),
CCCNC(=O)CN(c1ccccc1)S(=O)(=O)c1ccc(OC)c(OC)c1,-3.31% (inactive),
O=C(CNc1cccc(Cl)c1)c1ccc(Br)cc1,-2.41% (inactive),
C=CCNC(=S)N/N=C/c1ccc(-c2cc(Cl)ccc2Cl)o1,-2.16% (inactive),

SMILES,activation,Potency
COc1ccccc1NC(=S)N/N=C1\CC(C)(C)Oc2ccc(O)cc21,-1.77% (inactive),
CCNC(=S)N/N=C/c1cccs1,-3.28% (inactive),
CCN1C(=O)C(CC(=O)Nc2ccc(OC)cc2)N(CCN2CCOCC2)C1=S (stereo not drawn),-0.784% (inactive),
COc1ccc(CNc2nc(SCC(=O)NCc3ccco3)nc3ccccc23)cc1,-0.667% (inactive),
CNc1sc(C(=O)c2ccccc2F)c(N)c1-c1nc2ccccc2s1,-1.71% (inactive),
COc1ccccc1-[n+]1c(C)cc(/C=C2\Sc3ccccc3N2C)cc1C,4.51% (inactive),
Cc1c(C(=O)OC2CCC(C)CC2)[nH]c2c1C(=O)CCC2 (stereo not drawn),-0.463% (inactive),
COc1ccc(NC(=O)c2cc3c(-c4ccc(OC)c(OC)c4)nn(C)c3s2)cc1OC,-0.0302% (inactive),
CCOc1ccc(N(CC(=O)Nc2cccnc2)S(=O)(=O)c2ccc(C)cc2)cc1,-4% (inactive),
CN1CCN(c2ccc(C(F)(F)F)cc2NC(=O)c2ccco2)CC1,-3.16% (inactive),
O=[N+]([O-])c1ccc(/C=C2\CCC(C3=CCCC3)=C2N2CCOCC2)cc1,-1.92% (inactive),
O=C(N/N=C\C=C\c1ccco1)C1COc2ccccc2O1 (stereo not drawn),-2.32% (inactive),
C/C(=N\NC(=S)NCCc1ccccc1)c1ccc(Cl)cc1Cl,-2.3% (inactive),
CCCCOc1ccc(NC(=O)CSc2cccc3cccnc23)cc1,-0.82% (inactive),
Cc1nc(C)c(CC(=O)N/N=C/c2ccc(O)cc2)c(=O)[nH]1,-2.66% (inactive),
CCOC(=O)/C(C#N)=C/Nc1ccsc1C(=O)OC,-3.19% (inactive),
COc1ccc(C2=NN(C(=O)/C=C/c3ccccc3)C(c3ccccc3)C2)c(OC(C)=O)c1 (stereo not drawn),1.88% (inactive),
Cc1cccc(NC(=S)N=Nc2c(O)n(CN3CCOCC3)c3ccccc23)c1C,-2.46% (inactive),
CCNC(=S)NNc1nncc2ccccc12,-2.03% (inactive),
CN1CCN(C(=S)NC(=O)c2ccc(Br)cc2)CC1,-0.998% (inactive),
COc1ccc(-c2cn3cccnc3n2)cc1F,-3.26% (inactive),
CCOC(=O)n1c(=O)oc2cc(S(=O)(=O)N3CCCCC3)ccc21,-4.09% (inactive),
CCOc1ccccc1N=Nc1c(C)[nH]n(C(N)=S)c1=O,-1.78% (inactive),

SMILES,activation,Potency
Cc1oc(-c2ccccc2Cl)nc1CN1CCCCC1c1cccnc1 (stereo not drawn),-3.35% (inactive),
FC(F)(F)c1cc(Nc2ccccc2)nc(-c2ccccn2)n1,-0.114% (inactive),
CCN(CC)C(=O)[C@H]1C[C@H](CC(=O)NCc2cccc(C(F)(F)F)c2)C(=O)N2CCc3c([nH]c4cc(-c5ccco5)ccc34)[C@]12C,0.311% (inactive),
Clc1cccc(Cl)c1C1Nc2cccc3cccc(c23)N1,-3.31% (inactive),
Cc1ccccc1NC(=O)c1c([N+](=O)[O-])c(C(C)(C)C)nn1C,-1.26% (inactive),
O=C1NC(c2ccc(-c3ccccc3[N+](=O)[O-])o2)C(C(=O)c2ccc(F)cc2)C(O)(C(F)(F)F)N1 (stereo not drawn),-4.07% (inactive),
O=C(CSc1cccc[n+]1[O-])c1cc2ccccc2o1,-1.76% (inactive),
CC(c1ccccc1)n1c(-c2ccc(C(C)(C)C)cc2)n[nH]c1=S (stereo not drawn),-2.9% (inactive),
COc1ccc(N/C=C/C(=O)C(F)(F)F)cc1,-0.916% (inactive),
COc1ccc2c(c1)c(=O)c(C(=O)c1ccccc1)cn2Cc1ccc(C)cc1,-0.974% (inactive),
COc1ccc(CN2CCCC(C(=O)c3ccc(SC)cc3)C2)cc1Cn1cccn1 (stereo not drawn),0.256% (inactive),
Cc1nn(-c2ccccc2)c(C)c1/C=N/NC(=O)CSc1nnc(SCc2ccccc2Cl)s1,-0.869% (inactive),
CC(=O)c1ccc(N2CCN(C(=O)C3CCCN(S(=O)(=O)c4c(C)[nH]c(=O)[nH]c4=O)C3)CC2)cc1 (stereo not drawn),-4.9% (inactive),
COc1ccccc1-n1c2nc3ccccc3nc2c2c(=O)n(-c3cc(C)cc(C)c3)cnc21,-3.64% (inactive),
Cc1ccccc1OCC(=O)N/N=C/c1sc(=O)n(Cc2cccc(C(=O)O)c2)c1Cl,-1.41% (inactive),
Cc1ccc(CN2CCSCC2)c(C)c1,-2.68% (inactive),
O=C(N/N=C/c1ccc(-c2ccccc2[N+](=O)[O-])o1)[C@H]1C[C@@H]1c1ccccc1,4.62% (inactive),
CCc1n[nH]c(=S)n1/N=C/c1ccc(N(CC)CC)cc1,-2.67% (inactive),
CN=C(c1ccc(C)cc1)n1c(=S)nc(-c2ccc(C)cc2)n(C)c1=S,-2.89% (inactive),
S=C(N/N=C/c1ccco1)NC1CC2CCC1C2 (stereo not drawn),-2.42% (inactive),
COc1ccc(OCCCC(=O)Nc2nc(-c3ccccn3)cs2)cc1,9.17% (inactive),
COc1ccc(CN2CCCC(C(=O)c3ccc(Cl)cc3)C2)cc1Cn1cccn1 (stereo not drawn),5.4% (inactive),
NC(=S)n1[nH]c(-c2ccc([N+](=O)[O-])cc2)c(N=Nc2cccc([N+](=O)[O-])c2)c1=O,-5.18% (inactive),

SMILES,activation,Potency
Oc1c(CNc2ccccc2)cc(COCc2ccccc2)c2cccnc12,-5.03% (inactive),
CCCCc1nnc(NC(=O)c2ccccc2OCc2c(C)noc2C)s1,-1.03% (inactive),
C/C(CCC1CC(C)(C)OC1=O)=N\NC(N)=S (stereo not drawn),-4.39% (inactive),
COc1ccc(N2C(=O)C3C(C2=O)C(C(=O)c2ccccc2)N2CCCC32)cc1 (stereo not drawn),-0.0662% (inactive),
CCCCC(=O)NC(c1cccc([N+](=O)[O-])c1)c1c(OC(C)=O)ccc2ccccc12 (stereo not drawn),-2.28% (inactive),
CC(=O)Nc1nonc1NC(=O)CSc1nc2ccccc2o1,-7.81% (inactive),
C=C(C)c1cccc(C(C)(C)NC(=O)NC(c2ccccc2)c2ccc(OC)cc2)c1 (stereo not drawn),8.73% (inactive),
CCOC(=O)C1=C(C)N(c2ccc(OC)cc2)C(=O)/C1=C\c1ccc(O)c(OCC)c1,6.03% (inactive),
COc1ccc(C2CC(c3ccccc3)=NN2C(=O)COC(=O)c2cccc(N)c2)cc1 (stereo not drawn),7.98% (inactive),
CCCC(=O)NC(c1ccc(OC)cc1)c1ccc2cccnc2c1O (stereo not drawn),,4.11 µM (active)
CCCCC(=O)/C=C/n1c(=S)oc2ccccc21,-2.45% (inactive),
Cc1cc(=O)n2cccc(O)c2n1,-5.71% (inactive),
Cc1ccc2nc(N3C(=O)CNC3=S)sc2c1,-2.5% (inactive),
Cc1cccc(NC(=S)NC2CCCC2)n1,-2.16% (inactive),
O=C(COC(=O)c1cc(=O)c2ccccc2o1)Nc1ccc2ccccc2c1,-3.15% (inactive),
COc1cccc(NC(=S)N/N=C2\CC(C)(C)Oc3ccc(O)cc32)c1,-2.24% (inactive),
COC(=O)N1C(=O)[C@@](c2ccc(OC)cc2)(C(C)C)N1C(=O)OC,-0.416% (inactive),
Cc1cccc(N=C2NC(=O)/C(=C/c3cccs3)S2)c1,-0.803% (inactive),
Cc1nc(COC(=O)c2ccc(S(=O)(=O)N3CCCC3)cc2)cs1,-0.855% (inactive),
COC(=O)CSc1ccc2nnc(-c3ccc(OC)c(OC)c3)n2n1,-2.65% (inactive),
CNc1cc(C)nc(-n2nc(C)cc2C)n1,0.533% (inactive),
